# Measured values published in the supplement of paper PMC8728848.
# Shown is part of a subset that was picked to be rich in the strongest signals.
# B1: OGAN (protein)
# chain: MVQKESQATLEERESELSSNPAASAGASLEPPAAPAPGEDNPAGAGGAAVAGAAGGARRFLCGVVEGFYGRPWVMEQRKELFRRLQKWELNTYLYAPKDDYKHRMFWREMYSVEEAEQLMTLISAAREYEIEFIYAISPGLDITFSNPKEVSTLKRKLDQVSQFGCRSFALLFNDIDHNMCAADKEVFSSFAHAQVSITNEIYQYLGEPETFLFCPTEYCGTFCYPNVSQSPYLRTVGEKLLPGIEVLWTGPKVVSKEIPVESIEEVSKIIKRAPVIWDNIHANDYDQKRLFLGPYKGRSTELIPRLKGVLTNPNCEFEANYVAIHTLATWYKSNMNGVRKDVVMTDSEDSTVSIQIKLENEGSDEDIETDVLYSPQMALKLALTEWLQEFGVPHQY
# Assays:
# Experiment in all cases: glycan array binding signal (z-score within array); higher = stronger binding
# Conditions in all cases: glycan notation: IUPAC condensed, linker removed
# [1] = biological target: Fuc(a1-2)Gal(b1-3)[Fuc(a1-4)]GlcNAc(b1-2)Man(a1-3)[Fuc(a1-2)Gal(b1-3)[Fuc(a1-4)]GlcNAc(b1-2)Man(a1-3)]Man(b1-4)GlcNAc(b1-4)GlcNAc
# Method in brief: (§1)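 The Consortium for Functional Glycomics database supplied 3228 glycan arrays, of which those lacking an available protein sequence were dropped. The binding signal, a within-array Z-score, was averaged across arrays of the same protein sequence and across linkers. Negative scores can be read as non-binding.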
# [2] = biological target: Fuc(a1-2)Gal(b1-4)GlcNAc(b1-2)Man(a1-3)[Fuc(a1-2)Gal(b1-4)GlcNAc(b1-2)Man(a1-6)]Man(b1-4)GlcNAc(b1-4)[Fuc(a1-6)]GlcNAc
# Method in brief: as §1
# [3] = biological target: Fuc(a1-2)Gal(b1-4)GlcNAc(b1-2)[Fuc(a1-2)Gal(b1-4)GlcNAc(b1-4)]Man(a1-3)[Fuc(a1-2)Gal(b1-4)GlcNAc(b1-2)Man(a1-6)]Man(b1-4)GlcNAc(b1-4)GlcNAc
# Method in brief: as §1
# [4] = biological target: Fuc(a1-2)Gal(b1-4)GlcNAc(b1-3)[Fuc(a1-2)Gal(b1-4)GlcNAc(b1-6)]GalNAc
# Method in brief: as §1
# [5] = biological target: Fuc(a1-2)Gal6S(b1-3)GlcNAc6S
# Method in brief: as §1
# [6] = biological target: Fuc(a1-2)[Gal(a1-3)]Gal(b1-3)GalNAc
# Method in brief: as §1
# [7] = biological target: Fuc(a1-2)[Gal(a1-3)]Gal(b1-4)GlcNAc(b1-3)[Fuc(a1-2)[Gal(a1-3)]Gal(b1-4)GlcNAc(b1-6)]GalNAc
# Method in brief: as §1
# [8] = biological target: Fuc(a1-2)[GalNAc(a1-3)]Gal(b1-3)GalNAc(a1-3)[Fuc(a1-2)]Gal(b1-4)GlcNAc
# Method in brief: as §1
# [9] = biological target: Fuc(a1-2)[GalNAc(a1-3)]Gal(b1-3)GalNAc(b1-3)Gal(a1-4)Gal(b1-4)Glc
# Method in brief: as §1
# [10] = biological target: Fuc(a1-2)[GalNAc(a1-3)]Gal(b1-4)GlcNAc
# Method in brief: as §1
# [11] = biological target: Fuc(a1-2)[GalNAc(a1-3)]Gal(b1-4)GlcNAc(b1-3)Gal(b1-4)GlcNAc(b1-3)Gal(b1-4)GlcNAc
# Method in brief: as §1
# [12] = biological target: Fuc(a1-2)[GalNAc(a1-3)]Gal(b1-4)[Fuc(a1-3)]GlcNAc
# Method in brief: as §1
# [13] = biological target: Fuc(a1-2)[GalNAc(a1-4)]Gal(b1-4)GlcNAc
# Method in brief: as §1
# [14] = biological target: Fuc(a1-3)[Gal(b1-4)]GlcNAc6S
# Method in brief: as §1
# [15] = biological target: Fuc(a1-3)[Gal3S(b1-4)]GlcNAc
# Method in brief: as §1
# [16] = biological target: Fuc(a1-3)[Gal3S(b1-4)]GlcNAc6S
# Method in brief: as §1
# [17] = biological target: Gal(a1-3)Gal(b1-4)GlcNAc(b1-2)Man
# Method in brief: as §1
# [18] = biological target: Gal(a1-3)Gal(b1-4)[Fuc(a1-3)]GlcNAc(b1-2)Man(a1-3)[Gal(a1-3)Gal(b1-4)[Fuc(a1-3)]GlcNAc(b1-2)Man(a1-6)]Man(b1-4)GlcNAc(b1-4)GlcNAc
# Method in brief: as §1
# [19] = biological target: Gal(b1-3)GalNAc(b1-4)Gal(b1-4)Glc
# Method in brief: as §1
# [20] = biological target: Gal(b1-3)GlcNAc(b1-2)Man(a1-3)[Gal(b1-3)GlcNAc(b1-2)Man(a1-6)]Man(b1-4)GlcNAc(b1-4)[Fuc(a1-6)]GlcNAc
# Method in brief: as §1
# [21] = biological target: Gal(b1-3)GlcNAc(b1-3)Gal(b1-4)GlcNAc(b1-2)[Gal(b1-3)GlcNAc(b1-3)Gal(b1-4)GlcNAc(b1-6)]Man(a1-6)[Gal(b1-3)GlcNAc(b1-3)Gal(b1-4)GlcNAc(b1-2)Man(a1-3)]Man(b1-4)GlcNAc(b1-4)[Fuc(a1-6)]GlcNAc
# Method in brief: as §1
# [22] = biological target: Gal(b1-3)[Fuc(a1-4)]GlcNAc(b1-2)Man
# Method in brief: as §1
# [23] = biological target: Gal(b1-4)GlcNAc(b1-2)Man(a1-3)[Gal(b1-4)GlcNAc(b1-2)Man(a1-6)][Gal(b1-4)GlcNAc(b1-4)]Man(b1-4)GlcNAc(b1-4)[Fuc(a1-6)]GlcNAc
# Method in brief: as §1
# [24] = biological target: Gal(b1-4)GlcNAc(b1-3)Gal(b1-4)GlcNAc(b1-2)[Gal(b1-4)GlcNAc(b1-3)Gal(b1-4)GlcNAc(b1-6)]Man(a1-6)[Gal(b1-4)GlcNAc(b1-3)Gal(b1-4)GlcNAc(b1-2)Man(a1-3)]Man(b1-4)GlcNAc(b1-4)[Fuc(a1-6)]GlcNAc
# Method in brief: as §1
# [25] = biological target: Gal(b1-4)GlcNAc(b1-3)Gal(b1-4)GlcNAc(b1-3)Gal(b1-4)GlcNAc(b1-2)[Gal(b1-4)GlcNAc(b1-3)Gal(b1-4)GlcNAc(b1-3)Gal(b1-4)GlcNAc(b1-6)]Man(a1-6)[Gal(b1-4)GlcNAc(b1-3)Gal(b1-4)GlcNAc(b1-3)Gal(b1-4)GlcNAc(b1-2)Man(a1-3)]Man(b1-4)GlcNAc(b1-4)[Fuc(a1-6)]GlcNAc
# Method in brief: as §1
# [26] = biological target: Gal(b1-4)GlcNAc(b1-3)Gal(b1-4)GlcNAc(b1-3)Gal(b1-4)GlcNAc(b1-3)Gal(b1-4)GlcNAc(b1-3)Gal(b1-4)GlcNAc(b1-2)Man(a1-3)[Gal(b1-4)GlcNAc(b1-3)Gal(b1-4)GlcNAc(b1-3)Gal(b1-4)GlcNAc(b1-3)Gal(b1-4)GlcNAc(b1-3)Gal(b1-4)GlcNAc(b1-2)Man(a1-6)]Man(b1-4)GlcNAc(b1-4)[Fuc(a1-6)]GlcNAc
# Method in brief: as §1
# [27] = biological target: Gal(b1-4)GlcNAc(b1-3)[GlcNAc(b1-6)]Gal(b1-4)GlcNAc
# Method in brief: as §1
# [28] = biological target: Gal(b1-4)GlcNAc(b1-6)GalNAc
# Method in brief: as §1
# Gal3S(b1-4)GlcNAc = biological target: Gal3S(b1-4)GlcNAc
# Method in brief: as §1
binder,measurement,setting,value
B1,glycan array binding signal (z-score),[1],0.055
same,glycan array binding signal (z-score),[2],-0.047
same,glycan array binding signal (z-score),[3],-0.036
same,glycan array binding signal (z-score),[4],-0.036
same,glycan array binding signal (z-score),[5],0.263
same,glycan array binding signal (z-score),[6],0.104
same,glycan array binding signal (z-score),[7],0.056
same,glycan array binding signal (z-score),[8],23.3
same,glycan array binding signal (z-score),[9],7.17
same,glycan array binding signal (z-score),[10],-0.083
same,glycan array binding signal (z-score),[11],-0.044
same,glycan array binding signal (z-score),[12],-0.028
same,glycan array binding signal (z-score),[13],-0.033
same,glycan array binding signal (z-score),[14],-0.052
same,glycan array binding signal (z-score),[15],0.055
same,glycan array binding signal (z-score),[16],-0.076
same,glycan array binding signal (z-score),[17],-0.037
same,glycan array binding signal (z-score),[18],-0.048
same,glycan array binding signal (z-score),[19],-0.029
same,glycan array binding signal (z-score),[20],-0.064
same,glycan array binding signal (z-score),[21],0.166
same,glycan array binding signal (z-score),[22],-0.036
same,glycan array binding signal (z-score),[23],-0.086
same,glycan array binding signal (z-score),[24],-0.01
same,glycan array binding signal (z-score),[25],-0.03
same,glycan array binding signal (z-score),[26],-0.001
same,glycan array binding signal (z-score),[27],-0.059
same,glycan array binding signal (z-score),[28],-0.053
same,glycan array binding signal (z-score),Gal3S(b1-4)GlcNAc,-0.067
